What was measured:
Type in all cases: functional
[1] = biological target: Solute carrier family 2, facilitated glucose transporter member 1 (Homo sapiens) (UniProt P11166); test: ST_JUDE_LEISH: Cytotoxicity at 2uM final concentration against transgenic Leishmania Mexicana promastigotes LmGLUT1 that are glucose transport deficient and complemented with the human glucose transporter GLUT1. Activity is measured by DNA content using SYBR green in vitro
[2] = biological target: Hexose transporter 1 (Plasmodium falciparum) (UniProt O97467); test: ST_JUDE_LEISH: Cytotoxicity at 2uM final concentration against transgenic Leishmania Mexicana promastigotes LmPfHT that are glucose transport deficient and complemented with the Plasmodium falciparum hexose transporter. Activity is measured by DNA content using SYBR green in vitro
[3] = biological target: Glucose transporter (Leishmania mexicana) (UniProt O61059); test: ST_JUDE_LEISH: Cytotoxicity at 2uM final concentration against transgenic Leishmania Mexicana promastigotes LmGT2 that are glucose transport deficient and complemented with the L. Mexicana glucose transporter 2. Activity is measured by DNA content using SYBR green in vitro

Solute carrier family 2, facilitated glucose transporter member 1 (Homo sapiens), sequence (P11166 whole entry): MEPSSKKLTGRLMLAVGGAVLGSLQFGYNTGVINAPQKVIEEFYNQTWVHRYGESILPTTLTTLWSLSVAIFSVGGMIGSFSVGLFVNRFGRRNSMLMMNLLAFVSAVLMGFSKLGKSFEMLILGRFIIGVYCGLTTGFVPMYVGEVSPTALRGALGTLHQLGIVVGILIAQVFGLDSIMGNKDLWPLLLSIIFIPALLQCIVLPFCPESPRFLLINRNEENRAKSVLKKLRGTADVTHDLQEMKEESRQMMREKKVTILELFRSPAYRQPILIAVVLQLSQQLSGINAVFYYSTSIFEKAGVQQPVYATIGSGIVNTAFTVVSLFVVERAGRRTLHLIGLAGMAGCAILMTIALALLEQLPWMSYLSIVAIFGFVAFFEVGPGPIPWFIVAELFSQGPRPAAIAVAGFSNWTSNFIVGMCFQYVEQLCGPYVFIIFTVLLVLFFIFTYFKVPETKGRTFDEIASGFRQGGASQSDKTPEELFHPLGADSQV

SMILES	inhibition [1] [%]	inhibition [2] [%]	inhibition [3] [%]
O=C(Nc1cccc(CN2CCCN(Cc3ccc(O)cc3)CC2)c1)c1cccc(Cl)c1	12.2	13.4	11.7
CCOc1ccc(C(=O)Nc2cc(Br)c3c(c2)CNCC3)cc1C#N	6.36	5.03	5.78
CCc1ccccc1NC(=O)CN1CCN(c2ncnc3scc(-c4ccc(F)cc4)c23)CC1	1.81	3.65	2.87
Cc1cc(N2CCCC2)nc(Nc2ccc(NC(=O)Cc3ccccc3)cc2)n1	88.4	95.2	72.3
COc1ccccc1N1CCN(c2cccc(F)c2C#N)CC1	8.24	6.93	6.12
COc1ccc2nccc([C@@H](O)CN3CCC(NC(=O)/C=C/c4ccc(Cl)c(C(F)(F)F)c4)CC3)c2c1	5	4.74	-1.23
CNC(=O)NC1=NC(C)(C)N(OCc2ccc(Cl)c(Cl)c2)C(NC(=O)NC)=N1	1.27	0.11	0.39
CCc1ccccc1OCCCON1C(=N)N=C(N)NC1(C)C	28.6	37.9	29.2
CCOc1ccc(Nc2cc(C)nc(Nc3ccc(OCC)cc3)n2)cc1	0.78	2.01	1.02
Oc1ccccc1N1CCN(c2ccc(-c3nc4ccccc4[nH]3)cn2)CC1	2.48	1.99	0.57
Oc1ccc(CCNc2nc(NCc3ccccc3-c3ccc(C(F)(F)F)cc3)nc(N3CCNCC3)n2)cc1	1.66	-2.19	1.94
CCN1CCN(c2cc(C)c3cc(NC(=O)c4ccc(OC)c([N+](=O)[O-])c4)ccc3n2)CC1	2.21	2.42	2.13
CCOc1cc(C)ccc1N1CCN(CCN2CCC(NC(=O)c3ccc(-c4ccc(C#N)cc4)cc3)CC2)CC1	1.65	1.91	2.27
CC(C(=O)NC1CCN(c2ccnc(Nc3ccc(F)cc3)n2)C1)c1ccc(Cl)cc1 (stereo unspecified)	1.1	0.7	2.7
CNC(=O)C1Cc2c([nH]c3ccc(Br)cc23)C2(CCN(CCc3ccccc3)CC2)N1 (stereo unspecified)	5.38	3.44	6.65
Nc1nc(N)c2c(ccc3nn(Cc4ccccc4)cc32)n1	-0.49	0.59	-0.15
COc1cc(NC(=O)c2cc3c(C)nn(-c4cccc(C(F)(F)F)c4)c3s2)cc(OC)c1OC	0.22	1.29	2.46
CC(c1cccc(Nc2nccc(-c3c(-c4cccc(NC(=O)c5c(F)cccc5F)c4)nn4ncccc34)n2)c1)S(C)(=O)=O (stereo unspecified)	-2.21	1.6	0.35
c1ccc(CCNCc2ccc(-c3cccc(CNc4ccc5ncccc5c4)c3)cc2)cc1	14.6	11.7	11.3

SMILES	inhibition [1] [%]	inhibition [2] [%]	inhibition [3] [%]
CCOC(=O)c1ccc(NC(=O)NC2CCN(CCCCCNC(=O)/C=C/c3ccc(Cl)c(Cl)c3)C2)cc1 (stereo unspecified)	2.05	0	0.92
COc1ccc2nccc([C@@H](O)CN3CCC(NCCOc4cccc(C(F)(F)F)c4Cl)CC3)c2c1	11.3	12	6.66
COc1ccc(C(=O)COc2cccc(/C=C/C(=O)O)c2)cc1OC	0.26	0.15	-0.23
Cc1cc(Cl)c(S(=O)(=O)NC2CCCC2)cc1OCC(=O)NC1CCCCC1	3.49	2.41	3.8
N=C(N)c1ccc(NCc2cccc(C(=O)O)c2)cc1	1.02	1.06	3.66
Cc1cccc2nc(-c3cccc(-c4ccc(CN5CCCC5CN)cc4)c3)[nH]c12 (stereo unspecified)	1.85	0.15	0.68
O=C(NCCCCCN1CCC(c2ccc(O)cc2)CC1)c1ccc(-c2ccccc2)cc1	5.44	3.34	6
O=C(O)C[C@H](NC(=O)CCCNC(=O)c1cccc(-c2ccc(Cl)c(Cl)c2)c1)C(=O)O	-1.37	0.62	1.4
CCc1sc(CN(CCCNc2cc(=O)c3ccccc3[nH]2)Cc2sc(CC)c(Br)c2-c2ccsc2)c(-c2ccsc2)c1Br	3.98	4.16	5.33
N#Cc1ccc(NC2(C(=O)N3CCN(c4cccc(Cl)c4)CC3)CC2)c2ccccc12	2.79	2.36	0.86
Cc1cccc(C(=O)N2CCN(Cc3cccc(NC(=O)c4cccs4)c3)CC2)c1	7.96	9.38	7.07
COc1ccc2[nH]c(C)cc(=NN=Cc3ccncc3)c2c1	3.45	-0.44	4.43
Oc1c(Br)cc2oc3c(c2c1CNCc1ccccc1)CCCC3	-0.72	-0.92	-0.81
COc1ccc(CNCc2ccc(-c3cccc(-c4nc5cc(C(F)(F)F)ccc5[nH]4)c3)cc2)cc1	-1.07	-0.35	-2.33
CC(=O)Nc1ccc(Cl)c(Cl)c1	-0.84	0.05	-0.72
COc1cc(C=NNc2ccnc3cc(Cl)ccc23)ccc1O	2.02	2.62	3.46
CCCCCCn1c(Sc2ccc(C#N)c([N+](=O)[O-])c2)nnc1-c1ccc(N(C)C)cc1	17.6	16.1	15.3
Cc1cccc2nc(-c3ccc(-c4ccc(CN5CCC(CO)CC5)cc4)s3)[nH]c12	3.72	2.43	0.87

Source: ChEMBL document CHEMBL3433997, “St. Jude Leishmania screening dataset” (2016)
